Source: article PMC4552634, “A New Set of Chemical Starting Points with Plasmodium falciparum Transmission-Blocking Potential for Antimalarial Drug Discovery” (PLoS ONE, 2015)
The whole screen tested about 13,000 compounds, of which about 3,200 (25%) showed an effect of 50% or more. The list shows a part of the results.

Tested on: P. falciparum stage V gametocytes
Design: BacTiter-Glo ATP luminescence viability of purified stage V gametocytes in 384-well plates, per cent inhibition versus DMSO
Conditions: 48 h, 5 µM; inhibitor

SMILES | % Inhibition
O=C(c1cc(OC(F)(F)F)ccc1O)N1CCN(c2ccccc2)CC1 [TCMDC-141127] | 10.35%
CCc1cc(-c2n[nH]c(C(F)(F)F)c2-c2ccccc2)c(O)cc1OC [TCMDC-123700] | 70.95%
CCC(=O)Nc1nnc(Cc2ccc(OC)c(OC)c2)s1 [TCMDC-125741] | -62.68%
CC(C)(C)c1ccc(CN2CCC(NC(=O)c3ccc(-c4cccc(F)c4)s3)CC2)cc1 [TCMDC-134350] | -0.6628%
CCCC(C)Nc1nc(C)cc(N[C@@H](Cc2ccccc2)C(=O)NCc2cccc(F)c2)n1 (some centres unmarked) [TCMDC-134764] | -38.43%
Cc1cc(N(C)C)nc(Nc2ccc(NC(=O)CCc3ccccc3)cc2)n1 [TCMDC-124721] | 2.562%
O=C(O)C(F)(F)F.c1cc(-c2ccc(CNCCc3ccncc3)cc2)cc(-c2nc3ccccc3[nH]2)c1 [TCMDC-132553] | 67.12%
COc1ccc(Nc2nc(NCc3ccc(-n4ccnc4)cc3)cc(-c3ccc(OC)cc3)n2)cc1 [TCMDC-134025] | -3.76%
COc1ccc2cc(C(=O)Nc3ccc4c(c3)CCN(C3CCC3)CC4)ccc2c1 [TCMDC-136082] | -6.595%
COC(=O)Nc1ccc(-c2ccc(C(=O)NC3CCN(C[C@H](O)c4ccnc5ccc(OC)cc45)CC3)cc2)c(C)c1 [TCMDC-141170] | -22.09%
COc1ccc(-c2cccc(NC(=O)c3ccc(Cl)cc3)c2)cc1CN1CCNCC1 [TCMDC-132601] | 95.75%
Fc1ccc(N(c2nc(-c3cc(F)cc(C(F)(F)F)c3)cs2)C2CCNCC2)cc1 [TCMDC-136656] | 103.4%
COc1ccc2nccc([C@@H](O)CN3C4CCC3CC(NCc3ccc5c(n3)NC(=O)CS5)C4)c2n1 (stereo partly drawn) [TCMDC-134697] | 50.82%
COc1ccc(CCNCCCCCCNCCc2ccc(OC)c(OC)c2Cl)c(Cl)c1OC [TCMDC-131261] | 103.5%
Cc1cc(C2CCN(CCCCNC(=O)c3ccc(NC(=O)c4ccc(Cl)cc4)cc3)CC2)c(C)cc1OCc1cccnc1 [TCMDC-138318] | -16.74%
CS(=O)(=O)N(c1ccccc1)c1cc(C(=O)N[C@@H](Cc2ccccc2)[C@H](O)CNC2CCCCC2)cc(N2CCCC2=O)c1 [TCMDC-138850] | 25.67%
Cc1ccc(N2C(N)=NC(N)=NC2(C)C)cc1 [TCMDC-131578] | 18.97%
Cc1ccc(O)cc1Nc1ccnc2ccc(-c3cccc(CN(C)C)c3)cc12 [TCMDC-138481] | 38.94%
COc1ccc(CN2CCC(NCc3ccc(C(F)(F)F)cc3)CC2)cc1 [TCMDC-141653] | 11.64%
O=C(Nc1ccc2c(c1)CNCC2)c1ccc(-c2ccc(Cl)cc2)cc1 [TCMDC-141479] | 71.62%
COc1ccc(CNC2CCN(C)CC2)cc1-c1cccc(S(=O)(=O)NCc2ccccc2)c1 [TCMDC-132267] | 106.3%
Cc1cc(N[C@@H](Cc2ccccc2)C(=O)NCc2cccs2)nc(NCCOc2ccccc2)n1 [TCMDC-134758] | 28.84%
COc1cc2nc(Cl)nc(Nc3ccncc3)c2cc1OC [TCMDC-123606] | 31.62%

SMILES | % Inhibition
Cn1nc(C(F)(F)F)c(-c2ccc(Br)cc2)c1NC(=O)Nc1ccc(F)cc1F [TCMDC-124576] | 44.22%
COc1ccc2ncc(Cl)c([C@@H](O)CN3CCC(NCc4cc5c(cn4)OCCO5)CC3)c2c1 [TCMDC-135470] | 13.81%
CCc1ccccc1NC(=O)CN1CCN(c2ncnc3scc(-c4ccc(F)cc4)c23)CC1 [TCMDC-125248] | -17.47%
CCCC(C)Nc1nc(C)cc(N[C@@H](Cc2ccccc2)C(=O)Nc2ccccc2)n1 (stereo partly drawn) [TCMDC-134767] | -30.62%
CCOC(=O)C(C)(C)Oc1ccc(C(=C2CC(C)(C)CC(C)(C)C2)c2ccc(O)cc2)cc1 [TCMDC-135525] | -61.64%
COc1ccc(-c2cc(-c3nc4ccc(C(=O)N5CCOCC5)cc4[nH]3)c(=O)n(C)c2)cc1OC [TCMDC-135055] | 52.78%
FC(F)(F)c1ccc2nc(-c3cccc(-c4ccc(CNCc5ccccc5)cc4)c3)[nH]c2c1 [TCMDC-132712] | -50.86%
COc1ccc(C2CCN(C#N)C2)cc1OC1CCCC1 (stereo not drawn) [TCMDC-131880] | 32.2%
Cn1cncc1C(=O)Nc1cccc(-c2ccc(-c3nc4cc(F)ccc4[nH]3)s2)c1 [TCMDC-137066] | 61.93%
CCc1cccc(OCCCON2C(N)=NC(N)=NC2(C)C)c1 [TCMDC-131306] | 2.586%
CN1CCN(c2ccnc3ccc(NC(=O)Nc4ccc5c(c4)CCCC5=O)cc23)CC1 [TCMDC-139261] | -6.438%
CC(=O)Nc1cccc(-c2cn(-c3ccc(OCc4cccc(F)c4)c(Cl)c3)c3ncncc23)c1 [TCMDC-135093] | -24.36%
O=C(CCc1nc2c(cnn2-c2ccccc2)c(=O)[nH]1)NC1CCSc2ccccc21 (centres unmarked) [TCMDC-124875] | -14.45%
Cc1sc2ncnc(Sc3nnc(N)s3)c2c1C [TCMDC-124542] | 96.33%
COc1ccc2nc(C)cc(NN=Cc3ccccc3Cl)c2c1 [TCMDC-142078] | -47.04%
CCc1ccc(NC(=O)c2cccc(CN3CCCN(CC4CCCCC4)CC3)c2)cc1 [TCMDC-135988] | -39.09%
O=C(Nc1ccc(OC(F)(F)F)cc1)NC1CCN(c2ccnc3ccccc23)C1 (centres unmarked) [TCMDC-133583] | -30.46%
COc1ccc(-c2c3c(=O)n(C)c(=O)n(C)c3c3nnc4ccccc4n23)cc1 [TCMDC-125099] | -11.53%
OC1(c2ccc(Cl)c(C(F)(F)F)c2)CCN(CCOC2c3ccccc3CSc3ccc(Cl)cc32)CC1 (centres unmarked) [TCMDC-124001] | 11.98%
c1ccc(-c2cc3cccc(-c4nc5ccncc5[nH]4)c3o2)cc1 [TCMDC-140516] | 7.065%
N#Cc1ccc(N(CC(=O)NCCc2ccccc2)CC2CC2)c2ccccc12 [TCMDC-135574] | -1.825%
CCN1CCN(C(=O)NC(C(=O)N2CCCC(COc3ccc(Cc4ccccc4)cc3)C2)c2cccs2)C(=O)C1=O (centres unmarked) [TCMDC-139273] | 35.06%
Cc1ccc(/C=C/C(=O)N2CCC(CCN3CCC(c4c[nH]c5ccccc45)CC3)CC2)cc1C [TCMDC-139762] | 46.51%

SMILES | % Inhibition
Nc1nc(N)c2c(CCc3ccc4ccccc4c3)cccc2n1 [TCMDC-141975] | -16.21%
OC(CNCCCc1ccccc1)c1cc(OCc2ccccc2)cc(OCc2ccccc2)c1 (stereo not drawn) [TCMDC-132033] | 38.73%
CCNC(=O)NC1CCN(Cc2c(-c3cccs3)nc3ccccc3c2C(=O)N[C@@H](C)C2CCCCC2)CC1 [TCMDC-141704] | 101.3%
COc1ccc(CN(C)Cc2ccc(NC(=O)c3cccc4c(=O)c5cccc(C)c5[nH]c34)cc2)cc1OC [TCMDC-131852] | 2.818%
COc1cccc(C(O)CNc2ccnc(Nc3cccc(-c4csc(C)n4)c3)n2)c1 (centres unmarked) [TCMDC-136574] | 8.83%
Nc1nccc(-c2ccc3c(/C=C/c4ccccc4)cnc(N)c3c2)n1 [TCMDC-136382] | -22.89%
CC(C)(C)CN1C(=O)C(c2ccccc2)(c2ccccc2)N=C1N [TCMDC-136760] | 24.92%
O=C(Nc1ccc(OC(F)(F)F)cc1)Nc1ccc([N+](=O)[O-])cc1 [TCMDC-123714] | -87.78%
CCOC(=O)C1=C(C)NC2=C(C(=O)CC(C)(C)C2)C1c1ccc(Cl)cc1 (centres unmarked) [TCMDC-123497] | 10%
Cc1cc(NCCc2ccccc2)nc(/N=C(\N)Nc2ccc(Cl)cc2)n1 [TCMDC-131843] | 52.3%
CN1CCN(CCCN(Cc2csc(-c3ccc(CNCc4ccccc4)cc3)n2)S(=O)(=O)c2cccc3cccnc23)CC1 [TCMDC-141598] | 96.08%
O=C(CCN1C(=O)c2ccccc2C1=O)N1CCN(CC=Cc2ccccc2)CC1 [TCMDC-125744] | 5.299%
Cc1cc(N[C@@H](CC(C)C)C(=O)NC2CCCC2)nc(NCc2ccccc2C)n1 [TCMDC-134908] | -12.42%
COc1ccc(CNC2CCN(C)CC2)cc1-c1ccc(S(=O)(=O)NC2CCC2)cc1 [TCMDC-132245] | 84.43%
FC(F)(F)c1ccc2[nH]c(-c3ccc(-c4cccc(CNCC5CCCO5)c4)s3)nc2c1.O=C(O)C(F)(F)F (centres unmarked) [TCMDC-133099] | -9.129%
CC(C)(C)c1ccc(CNC(=O)c2ccc(CNC3CCC(N)CC3)s2)cc1 (centres unmarked) [TCMDC-140777] | 101.7%
O=C(NC1CCN(Cc2ccccc2O)C1)c1cccc(C(F)(F)F)c1 (stereo not drawn) [TCMDC-141744] | -4.979%
CCn1c(-c2nonc2N)nc2c(-c3ccccc3)ncc(OCCCCNCCc3ncc[nH]3)c21 [TCMDC-136000] | 104.7%
O=C(NC1CCN(Cc2cccc(C(F)(F)F)c2)CC1)c1ccc(-c2cccc(Cl)c2)s1 [TCMDC-134364] | 25.17%
O=C(Cc1cnc[nH]1)Nc1cccc(-c2ccc(-c3nc4ccc(C(F)(F)F)cc4[nH]3)cc2)c1 [TCMDC-136952] | -24.24%
COc1ccc(C(=O)N2CCC3(CC2)C(=O)N(CC(=O)NCC2CCCCC2)CN3c2ccccc2)c(OC)c1 [TCMDC-125170] | -47.66%
COc1ccccc1CN1CCC(NC(=O)c2ccc(-c3cccc(C(F)(F)F)c3)s2)CC1 [TCMDC-134355] | 4.957%
